Test results from PubChem BioAssay AID1159580 (chemical genetic matrix, 2015).
The campaign covered roughly 5,500 compounds. About 2,000 (36%) were called active. Inconclusive results (about 18%) are left out. Cut-off read from the data, not from the text of the source: active = normalized growth mostly below about 0.91 (no sharp cut-off); inconclusive = no clear call, values can overlap the other calls; inactive = mostly above about 0.92. The list shows a part of the results.

Experiment: chemical genetic growth profiling, strain panel (AID 1159580);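 note: tested at 20 µM; growth read once vehicle control cultures reached saturation at 30 °C; 1 = growth at the plate median or of vehicle wells; lower values mean less growth of the strain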
Conditions: growth OD
[1] = S. cerevisiae deletion strains, locus YAL013W, strain DEP1, active compounds read low
[2] = S. cerevisiae deletion strains, locus YBR229C, strain ROT2, active compounds read low
[3] = S. cerevisiae deletion strains, locus YDL101C, strain DUN1, active compounds read low
[4] = S. cerevisiae deletion strains, locus YDR150W, strain NUM1, active compounds read low
[5] = S. cerevisiae deletion strains, locus YEL061C, strain CIN8, active compounds read low
[6] = S. cerevisiae deletion strains, locus YGR078C, strain PAC10, active compounds read low
[7] = S. cerevisiae deletion strains, locus YHR030C, strain SLT2, active compounds read low
[8] = S. cerevisiae deletion strains, locus YHR087W, strain rtc3, active compounds read low
[9] = S. cerevisiae deletion strains, locus YJR043C, strain POL32, active compounds read low
[10] = S. cerevisiae deletion strains, locus YJR075W, strain HOC1, active compounds read low
[11] = S. cerevisiae deletion strains, locus YLR039C, strain RIC1, active compounds read low
[12] = S. cerevisiae deletion strains, locus YLR058C, strain SHM2 (second series), active compounds read low
[13] = S. cerevisiae deletion strains, locus YLR085C, strain ARP6, active compounds read low
[14] = S. cerevisiae deletion strains, locus YLR262C, strain YPT6, active compounds read low
[15] = S. cerevisiae deletion strains, locus YML094W, strain GIM5, active compounds read low
[16] = S. cerevisiae deletion strains, locus YMR219W, strain ESC1, active compounds read low
[17] = S. cerevisiae deletion strains, locus YMR263W, strain SAP30, active compounds read low
[18] = S. cerevisiae deletion strains, locus YNL153C, strain GIM3, active compounds read low
[19] = S. cerevisiae deletion strains, locus YNL298W, strain CLA4 (second series), active compounds read low
[20] = S. cerevisiae deletion strains, locus YNL322C, strain KRE1, active compounds read low
[21] = S. cerevisiae deletion strains, locus YNR030W, strain Alg12, active compounds read low
[22] = S. cerevisiae deletion strains, locus YPL055C, strain LGE1, active compounds read low
[23] = S. cerevisiae deletion strains, locus YPL241C, strain CIN2, active compounds read low
[24] = S. cerevisiae deletion strains, locus YPR135W, strain CTF4, active compounds read low

Measured: normalized growth

COc1ccccc1NC(=S)NCCc1ccc(OC)c(OC)c1
inactive: [1] 0.997 | [2] 1 | [3] 1.05 | [4] 1.02 | [5] 0.998 | [6] 0.998 | [7] 0.979 | [8] 1.02 | [9] 0.982 | [10] 0.991 | [11] 0.91 | [12] 0.99 | [13] 0.942 | [14] 0.954 | [15] 1.1 | [16] 0.999 | [17] 0.989 | [18] 1.02 | [19] 0.952 | [20] 0.997 | [21] 1.02 | [22] 1.03 | [23] 0.927 | [24] 1.04

S=C(NCc1cccs1)Nc1cc(Cl)cc(Cl)c1
inactive: S. cerevisiae deletion strains, locus YAR019C, strain CDC15, active compounds read low 0.942 | S. cerevisiae deletion strains, locus YBL105C, strain PKC1, active compounds read low 0.947 | S. cerevisiae deletion strains, locus YBR135W, strain CKS1, active compounds read low 0.936 | S. cerevisiae deletion strains, locus YBR136W, strain MEC1, active compounds read low 0.945 | S. cerevisiae deletion strains, locus YBR160W, strain CDC28, active compounds read low 0.944 | S. cerevisiae deletion strains, locus YDL017W, strain CDC7, active compounds read low 0.955 | S. cerevisiae deletion strains, locus YDL028C, strain MPS1, active compounds read low 0.944 | [3] 0.979 | S. cerevisiae deletion strains, locus YDL108W, strain KIN28, active compounds read low 0.947 | S. cerevisiae deletion strains, locus YDL132W, strain cdc53, active compounds read low 0.962 | S. cerevisiae deletion strains, locus YDL214C, strain PRR2, active compounds read low 0.912 | S. cerevisiae deletion strains, locus YDR052C, strain DBF4, active compounds read low 0.96 | S. cerevisiae deletion strains, locus YDR054C, strain cdc34, active compounds read low 0.967 | S. cerevisiae deletion strains, locus YDR226W, strain ADK1, active compounds read low 0.955 | S. cerevisiae deletion strains, locus YDR477W, strain SNF1, active compounds read low 0.894 | S. cerevisiae deletion strains, locus YER123W, strain YCK3, active compounds read low 0.848 | S. cerevisiae deletion strains, locus YER133W, strain GLC7, active compounds read low 0.867 | S. cerevisiae deletion strains, locus YFL009W, strain cdc4, active compounds read low 0.928 | S. cerevisiae deletion strains, locus YFL029C, strain CAK1, active compounds read low 0.936 | S. cerevisiae deletion strains, locus YFR003C, strain YPI1, active compounds read low 0.948 | S. cerevisiae deletion strains, locus YFR019W, strain FAB1, active compounds read low 0.95 | S. cerevisiae deletion strains, locus YFR028C, strain CDC14, active compounds read low 0.959 | S. cerevisiae deletion strains, locus YGR040W, strain KSS1, active compounds read low 0.891 | S. cerevisiae deletion strains, locus YGR052W, strain FMP48, active compounds read low 0.964 | S. cerevisiae deletion strains, locus YGR092W, strain DBF2, active compounds read low 0.739 | [7] 0.988 | S. cerevisiae deletion strains, locus YHR079C, strain IRE1, active compounds read low 0.961 | S. cerevisiae deletion strains, locus YHR082C, strain KSP1, active compounds read low 0.901 | S. cerevisiae deletion strains, locus YHR205W, strain SCH9, active compounds read low 0.946 | S. cerevisiae deletion strains, locus YIL147C, strain SLN1, active compounds read low 0.949 | S. cerevisiae deletion strains, locus YJL095W, strain BCK1, active compounds read low 0.958 | S. cerevisiae deletion strains, locus YJL128C, strain PBS2, active compounds read low 0.892 | S. cerevisiae deletion strains, locus YJL157C, strain FAR1, active compounds read low 0.879 | S. cerevisiae deletion strains, locus YJR016C, strain ILV3, active compounds read low 0.948 | S. cerevisiae deletion strains, locus YJR066W, strain TOR1 (second series), active compounds read low 0.874 | S. cerevisiae deletion strains, locus YJR066W, strain TOR1, active compounds read low 0.917 | S. cerevisiae deletion strains, locus YKL048C, strain ELM1, active compounds read low 0.953 | S. cerevisiae deletion strains, locus YKL067W, strain YNK1, active compounds read low 0.902 | S. cerevisiae deletion strains, locus YKL101W, strain HSL1, active compounds read low 0.923 | S. cerevisiae deletion strains, locus YKL193C, strain SDS22, active compounds read low 0.937 | S. cerevisiae deletion strains, locus YKL203C, strain TOR2, active compounds read low 0.944 | S. cerevisiae deletion strains, locus YLR113W, strain HOG1, active compounds read low 0.912 | S. cerevisiae deletion strains, locus YLR133W, strain CKI1, active compounds read low 0.931 | S. cerevisiae deletion strains, locus YLR403W, strain SFP1, active compounds read low 0.898 | S. cerevisiae deletion strains, locus YML070W, strain DAK1, active compounds read low 0.883 | S. cerevisiae deletion strains, locus YMR001C, strain CDC5, active compounds read low 0.941 | S. cerevisiae deletion strains, locus YMR205C, strain PFK2 (second series), active compounds read low 0.918 | S. cerevisiae deletion strains, locus YMR277W, strain FCP1, active compounds read low 0.934 | S. cerevisiae deletion strains, locus YNL006W, strain LST8, active compounds read low 0.944 | S. cerevisiae deletion strains, locus YNL020C, strain ARK1, active compounds read low 0.906 | S. cerevisiae deletion strains, locus YNL161W, strain CBK1, active compounds read low 0.946 | S. cerevisiae deletion strains, locus YNL183C, strain NPR1, active compounds read low 0.928 | S. cerevisiae deletion strains, locus YNL207W, strain RIO2, active compounds read low 0.928 | S. cerevisiae deletion strains, locus YNL222W, strain SSU72, active compounds read low 0.93 | S. cerevisiae deletion strains, locus YNL307C, strain MCK1 (second series), active compounds read low 0.935 | S. cerevisiae deletion strains, locus YOL078W, strain AVO1, active compounds read low 0.934 | S. cerevisiae deletion strains, locus YOL136C, strain PFK27, active compounds read low 0.897 | S. cerevisiae deletion strains, locus YOR061W, strain CKA2, active compounds read low 0.872 | S. cerevisiae deletion strains, locus YOR119C, strain RIO1, active compounds read low 0.936 | S. cerevisiae deletion strains, locus YOR231W, strain MKK1, active compounds read low 1.01 | S. cerevisiae deletion strains, locus YOR329C, strain SCD5, active compounds read low 0.949 | S. cerevisiae deletion strains, locus YPL031C, strain PHO85, active compounds read low 0.865 | S. cerevisiae deletion strains, locus YPL153C, strain RAD53, active compounds read low 0.862 | S. cerevisiae deletion strains, locus YPL204W, strain HRR25, active compounds read low 0.878 | S. cerevisiae deletion strains, locus YPL209C, strain IPL1, active compounds read low 0.942 | S. cerevisiae deletion strains, locus YPL256C, strain CLN2, active compounds read low 0.961 | S. cerevisiae deletion strains, locus YPR025C, strain CCL1, active compounds read low 0.949 | S. cerevisiae deletion strains, locus YPR106W, strain ISR1, active compounds read low 0.948 | S. cerevisiae deletion strains, locus YPR111W, strain DBF20, active compounds read low 0.952 | S. cerevisiae deletion strains, strain NNK1, active compounds read low 0.959 | S. cerevisiae deletion strains, strain TSCII, active compounds read low 0.936

COc1cc([C@@H]2c3cc4c(cc3[C@H](O)C3COC(=O)[C@@H]32)OCO4)cc(OC)c1OC (stereo not given in full)
inactive: S. cerevisiae deletion strains, locus YAL040C, strain CLN3, active compounds read low 1.06 | S. cerevisiae deletion strains, locus YCL061C, strain MRC1 (second series), active compounds read low 0.999 | S. cerevisiae deletion strains, locus YDR363W, strain ESC2, active compounds read low 1 | S. cerevisiae deletion strains, locus YER002W, strain NOP16, active compounds read low 1.02 | [6] 1.02 | [18] 1.04 | S. cerevisiae deletion strains, locus YNL175C, strain NOP13, active compounds read low 1.02 | S. cerevisiae deletion strains, locus YNL197C, strain WHI3, active compounds read low 1 | S. cerevisiae deletion strains, locus YNL224C, strain SQS1, active compounds read low 1 | S. cerevisiae deletion strains, locus YOR083W, strain WHI5 (second series), active compounds read low 1

CC(=N/O)/C(C)=C/c1ccc(Cl)cc1
inactive: [4] 0.847
active: [1] 0.8 | [2] 0.822 | [3] 0.835 | [5] 0.648 | [6] 0.752 | S. cerevisiae deletion strains, locus YGR229C, strain SMI1, active compounds read low 0.898 | [7] 0.165 | [8] 0.785 | [9] 0.824 | [10] 0.521 | [11] 0.327 | [12] 0.848 | [13] 0.164 | [14] 0.311 | [15] 0.712 | [16] 0.855 | [17] 0.837 | [18] 0.852 | [19] 0.441 | [20] 0.885 | [21] 0.555 | S. cerevisiae deletion strains, locus YOL006C, strain TOP1, active compounds read low 0.305 | [22] 0.56 | [23] 0.502 | [24] 0.231

C/C(=N/O)c1ccn(S(=O)(=O)c2ccc(Cl)cc2)c1
inactive: [1] 0.998 | [2] 1.02 | S. cerevisiae deletion strains, locus YCL061C, strain MRC1, active compounds read low 1.05 | [3] 1.03 | S. cerevisiae deletion strains, locus YDL134C, strain PPH21, active compounds read low 1 | [4] 0.891 | [5] 0.983 | [6] 1.01 | [7] 1.02 | [8] 0.992 | [9] 1.05 | [10] 1.02 | S. cerevisiae deletion strains, locus YKL190W, strain CNB1, active compounds read low 0.995 | [11] 1.04 | [12] 0.978 | [13] 0.99 | [14] 1.04 | [15] 1.02 | [16] 0.996 | [17] 0.998 | S. cerevisiae deletion strains, locus YNL128W, strain TEP1, active compounds read low 1 | [18] 1.05 | [19] 1.02 | [20] 0.983 | [21] 1 | [22] 0.989 | [23] 1 | [24] 1.06 | S. cerevisiae strains, strain wild type, active compounds read low 1.01
